Where “and” joins values, the source holds several entries; their conditions need not be identical. Identical values can stand only once. Hit rate of the full screen: of about 290,000 compounds, about 27,000 (9.3%) were called active. This is one part of a sample in which actives are shown more often than they occur. Unmarked numbers belong to inactive results. No stated cut-off is given here; in the data, active means inhibition mostly above about 28% (no sharp cut-off); inactive means mostly below about 43%.
Assay: A qHTS for Small Molecule Inhibitors of Shiga Toxin; further: 0% is about no effect
Conditions: Vero cells, Shiga toxin protein synthesis inhibition reporter; at 38.7 µM, active compounds read high

Row | SMILES | inhibition
1 | Cc1ccnc(NC(=O)CCCOc2ccccc2)c1 | 31.5%
2 | Cc1cccc(OCC(O)Cn2c(N3CCCCC3)nc3c2c(=O)[nH]c(=O)n3C)c1 (centres undefined) | 35.6%
3 | CCCCn1c(N)c(N(CC)C(=O)c2ccccc2C(F)(F)F)c(=O)[nH]c1=O | 3.43%
4 | O=C1CCC(=O)N(c2ccccc2)N1 | -5.13%
5 | O/N=C(\C[n+]1ccccc1)c1ccc(Br)cc1 | 13.2%
6 | Cc1nn(CC(=O)N/N=C/c2ccc(F)cc2)c(C)c1[N+](=O)[O-] | -12.8%
7 | CCc1ccc(NC(=O)CN2C(=O)CSC2=O)cc1 | 53.9% (active)
8 | CC(NC(=O)Cn1cc(C(F)(F)F)cc(Cl)c1=O)c1ccccc1 (centres undefined) | -1.42%
9 | COc1cc(Nc2nc3ccc(Cl)cc3n3cnnc23)cc(OC)c1OC | -9.44%
10 | CCN(c1cccc(C)c1)S(=O)(=O)c1ccc(-c2coc(C)n2)cc1 | -6.9%
11 | COc1ccc(C/C(C)=N/NC(=O)c2cc(C)oc2C)cc1 | 39.4% (active)
12 | CCn1c(SCC(=O)Nc2nccs2)nnc1-c1ccncc1 | -7.47%
13 | C=CCCN(C(Cc1ccccc1)C(=O)OC)S(=O)(=O)c1cc(Br)ccc1Br (centres undefined) | 2.22%
14 | Cc1cccc(C(=O)OCC(=O)Nc2ccc(F)cc2)c1 | 27.4%
15 | COc1ccc(-n2ncc3c2CC(C)(C)CC3NC(=O)CCc2c(C)nn(C)c2C)cc1 (centres undefined) | -7.46%
16 | COc1ccc(SCc2noc(C(=O)NCC3CCCO3)c2C(=O)O)cc1 (centres undefined) | -6.14%
17 | Cc1ccc(CS(=O)Cc2ccc(C(=O)N3CCOCC3)o2)cc1 (centres undefined) | -2.85%
18 | Cn1cc([N+](=O)[O-])c(C(=O)Nc2cnn(Cc3ccc(F)cc3)c2)n1 | 7.88%
19 | CCCc1cc(C(=O)Nc2ccc(Cl)cn2)cs1 | 57.6% (active)
20 | Cn1cncc1COC(=O)c1ccc(Cl)cc1 | 0.74%
21 | CC(NC(=O)CSc1nc2c(cc1C#N)CN(C)CC2)c1ccccc1 (centres undefined) | -9.63%
22 | COc1cccc(C(=O)Nc2cccnc2)c1OC | 2.65%
23 | CCn1c(CSc2nc(C)cc(C)n2)nnc1SCC(N)=O | -9.49%
24 | CCOC(OCC)c1ccc(/C=C\c2nccc(N)n2)cc1 | 62.4% (active)

Row | SMILES | inhibition
25 | COC(=O)C1C(=O)c2c([nH]c(C(=O)OCCSC)c2C)CC1C (centres undefined) | 57.7% (active)
26 | Cc1cc(CNC(=O)c2cccc([N+](=O)[O-])c2)c2ccccc2n1 | 54%
27 | CCOC(=O)c1ccc(NC(=O)Cn2nnc(-c3ccc(C)cc3)n2)cc1 | -5.77%
28 | Cc1cnc(C)c(N2CCN(C(=O)C3CCC(=O)N(CCc4cccc(F)c4)C3)CC2)n1 (centres undefined) | 0.443%
29 | COc1ccc(S(=O)(=O)NNC(=O)Nc2ccc(C)cc2)c(OC)c1 | -5.98%
30 | COc1ccc(CNC(=O)CCN2C(=O)c3ccccc3C2=O)cc1 | 4.69%
31 | O=c1c2ccccc2nc(N/N=C/c2ccccc2)n1O | 4.04%
32 | COc1cc(/C=N\Nc2ccc([N+](=O)[O-])cn2)ccc1OCC(=O)O | 31.3%
33 | CCN1C(=NCC(C)C)N[C@@H](CCc2ccccc2)[C@H](C(=O)NCC(C)C)[C@H]1C | -2.89% and 9.38%
34 | COC(=O)c1ccc(NC(=O)c2ccccc2NS(=O)(=O)c2ccccc2)cc1 | 5.81%
35 | CCOC(=O)CNc1nc(Cl)nc(Nc2ccccc2)n1 | 65.7% (active)
36 | O=C(Cn1nc(C(F)(F)F)c2c1CCC2)NCc1ccc(F)cc1 | -2.3%
37 | CN(C)Cc1c(O)ccc2c(=O)c(-c3ccccc3Cl)coc12 | 2.96%
38 | COc1ccc(N(C(=O)c2snc(C(N)=O)c2N)C(C(=O)NC2CCCC2)c2ccco2)cc1OC (centres undefined) | 10.1%
39 | CCOc1ccc(C(=O)Nc2nccs2)cc1[N+](=O)[O-] | 69.4% (active)
40 | O=C(Cn1nnc(-c2ccccc2)n1)NCc1ccccc1 | -10.9%
41 | O=C(Nc1cccnc1)c1cc(Cl)ccc1Cl | -11.4%
42 | O=C(c1c(F)cccc1F)N1CCN(c2ncc(Br)cn2)CC1 | -6.62%
43 | CCOC(=O)N1CCN(C(=O)C(=O)Nc2sc3c(c2C#N)CC(C)(C)OC3)CC1 | -6.06%
44 | CCOC(=O)c1ccc(NC(=S)Nc2cc(C)cc(C)n2)cc1 | -12.4%
45 | CSc1ncc(C(=O)NCCCc2ccccc2)c(C)n1 | 28.3%
46 | O=C(Cc1c(O)c2ccccc2[nH]c1=O)NCc1ccccc1 | -13.9%
47 | C/C(=N\NC(=O)CNc1cccc2ccccc12)c1ccc(Br)s1 | -8.07%
48 | COc1ccc(NC(=O)c2cc(-c3cc(OC)c(OC)c(OC)c3)nc3ccccc23)c(OC)c1 | 15.1%

Row | SMILES | inhibition
49 | CCN(CC)c1ccc(/C=N/NC(=O)c2cnccn2)c(O)c1 | 62.2% (active)
50 | CC(C)=CCc1c(O)c(CC=C(C)C)c2occ(-c3ccc(O)cc3)c(=O)c2c1O | 46.6% (active)
51 | O=C(Nc1cccc(NC(=O)c2ccc(Br)cc2)c1)c1ccccc1 | -7.53%
52 | CNC(=O)COC(=O)c1cc(-c2ccc(OC)cc2)nc2ccccc12 | 54.5% (active)
53 | N#C/C=C/N1CCN(Cc2ccc3c(c2)OCO3)CC1 | -6.62%
54 | O=C(NCc1ccco1)C(c1ccncc1)N(C(=O)Cn1nnc2ccccc21)c1ccccc1 (centres undefined) | -3.36%
55 | O=C(NCc1ccccc1)C(c1ccco1)N(C(=O)c1csnn1)c1ccccc1F (centres undefined) | -4.22%
56 | Nc1nc(SCc2cccc(Br)c2)n[nH]1 | 14.2%
57 | CC(C)(C)C1CCC(=NNC(=O)c2ccc(Br)o2)CC1 (centres undefined) | 50.9% (active)
58 | COc1ccc(C)cc1NC(=O)CSc1nc(SC)ns1 | -10.7%
59 | Cc1cccc(C(=O)Nc2ccc(Oc3cnccn3)cc2)c1 | 57.2% (active)
60 | Cc1cc(-c2n[nH]c(=S)n2/N=C/C(Br)=C/c2ccccc2)n[nH]1 | 91.5% (active)
61 | S=C(NCc1ccco1)Nc1ccc2c(c1)OCCO2 | 69.3% (active)
62 | COc1ccc(N2CC(C(=O)NCCS(=O)(=O)N3CCN(c4ccccc4)CC3)CC2=O)cc1 (centres undefined) | -3.67%
63 | COc1ccc(CCNC(=O)C(=O)NCc2ccccc2C)cc1OC | -10.9%
64 | CCCc1c(C(=O)N/N=C(\C)CCc2ccc(OC)cc2)nnn1-c1nonc1N | -11%
65 | CC(C)(C)c1ccc(/C=C/C(=O)NCCCn2ccnc2)cc1 | -13.7%
66 | O=C(NC1CCC(O)CC1)c1ccccc1OCc1ccc(F)cc1 (centres undefined) | -2.79%
67 | Cc1c(C=O)c2ccccc2n1CCOc1ccccc1 | 31.9%
68 | CC(C)(O)C#Cc1ccc(CN2CCC(CO)(CCc3ccccc3)CC2)cc1 | -5.12%
69 | CC(O)c1ccc(OCCN(C)c2ccccn2)cc1 (centres undefined) | 87.4% (active)
70 | CCCN(CCC)C(=S)Nc1cc(C(=O)OC)ccc1C(=O)OC | -14.3%
71 | COc1ccc(OC)c(CNC(=O)Cn2nc(C)c3c(C)n(-c4ccc(C)cc4)nc3c2=O)c1 | 26.2%
72 | O=C(Nc1ccccc1N1CCOCC1)c1csc2c1CCCC2 | 11.3%

Row | SMILES | inhibition
73 | CCOC(=O)c1c(NC(=S)NC)sc2c1CCCC2 | -5.4%
74 | CCOc1ccc(CCNC(=O)CCc2nnc3ccc(N4CCCC4)nn23)cc1OCC | -2.23%
75 | Cc1ccc(S(=O)(=O)NCC(=O)N2CCOCCOCCOCCOCC2)cc1 | -2.1%
76 | O=C(Nc1nnc(Cc2ccccc2)s1)c1cnccn1 | -3.24%
77 | O=C(Nc1cccc(S(=O)(=O)N2CCCCC2)c1)c1ccc2c(c1)OCO2 | 21.9%
78 | Cc1ccc(S(=O)(=O)N(CC(=O)NCc2ccco2)c2ccccc2C)cc1 | 9.67%
79 | Cc1ccc(C(=O)N/C(=C/c2cccs2)C(=O)NCC2CCCO2)cc1 (centres undefined) | 16.9%
80 | COc1ccc(CCc2nc(-c3cccs3)no2)cc1 | 120% (active)
81 | O=C(NCc1cccs1)C1CCN(S(=O)(=O)c2ccc(Cl)cc2)CC1 | -3.28%
82 | O=C(N/N=C/c1cccc(OC(=O)c2ccc([N+](=O)[O-])cc2)c1)c1cccnc1 | -3.03%
83 | COC(=O)c1cn(CC(=O)NCc2cccs2)c2ccccc12 | 64.8% (active)
84 | CCC(C)c1ccc(NC(=S)NCc2ccccn2)cc1 (centres undefined) | 56.9% (active)
85 | O=C(NCc1cccs1)c1ccc(CS(=O)Cc2ccccc2Cl)o1 (centres undefined) | -8.99%
86 | CC(CC(=O)N1CCN(c2ccccc2)CC1)S(=O)(=O)c1ccc2c(c1)NC(=O)CS2 (centres undefined) | 1.51%
87 | CCN1C(=NCc2ccc(OC)cc2)N[C@@H](CCc2ccccc2)[C@H](C(=O)NCc2ccc(OC)cc2)[C@H]1C | 2.67% and -2.62%
88 | Nc1nnc(SCCN2C(=O)c3ccccc3S2(=O)=O)s1 | -8.37%
89 | CSc1ncccc1C(=O)Nc1nc2ccc(F)cc2s1 | 138% (active)
90 | C=CCn1c(C23CC4CC(CC(C4)C2)C3)n[nH]c1=S | -6.65%
91 | CCOC(=O)Nc1ccc(S(=O)(=O)N(C)C(C)C)cc1 | -22.3%
92 | Cc1cccnc1CCNC(=O)C1CCC(=O)N(Cc2cccc(F)c2)C1 (centres undefined) | -6.16%
93 | CCC(C)c1ccc(NC(=S)N2CCCC2)cc1 (centres undefined) | 68% (active)
94 | O=C(Oc1ccc(Br)cc1)c1cccnc1 | 22.6%

Source: PubChem BioAssay AID2315 (National Center for Advancing Translational Sciences (NCATS), 2010)
